From PubChem BioAssay
A selection: hits, their analogues and other compounds. The true share with any hit is near 2.6%.
SIAE primary = human SIAE inhibitors, primary screen, biochemical, fluorescence polarization, FP-Rh probe, 1536-well HTS; SIAE FP-Rh probe binding; 370,000 tested, 0.69% active; inhibition, % at 9.66 µM; Sialate O-acetylesterase (Homo sapiens), Q9HAT2; AID 1053197, 2014;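 active = inhibition above a cutoff: mean of compounds within the control limits plus 3 SD of those, cut at about 17% in these data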;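 note: 0% = plate median of compound wells and 100% = probe without SIAE protein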
PME-1 primary = PME-1 inhibitors via competitive probe labeling, primary screen, biochemical, fluorescence polarization, FP-Rh probe, HTS; AID 2130, 2009; 320,000 tested, 0.53% active; recombinant PME-1; inhibition, % at 5.9 µM; Protein phosphatase methylesterase 1 (Homo sapiens), Q9Y570;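 active = inhibition above the campaign mean of all compounds plus 3 SD, cut at about 26% in these data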;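 note: competitive labeling of PME-1 active site by serine hydrolase directed probe; 0% = PME-1 with DMSO and 100% = wells lacking PME-1 enzyme; inhibitors block probe labeling so polarization falls and inhibition rises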
PRMT1 inh = PRMT1 methyltransferase inhibitors, primary screen, biochemical, fluorescence polarization; 370,000 tested, 1.3% active; inhibition, % at 2.79 µM; recombinant PRMT1, activity-based probe fluorescence polarization;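 active = inhibition above about 21% made by adding two undisclosed values, limit read from the data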
PAD4 FP inh = human PAD4 inhibitors, primary screen, biochemical, fluorescence polarization, 1536-well format; recombinant PAD4, RCA probe fluorescence polarization; inhibition, % at 6.36 µM; 330,000 tested, 0.41% active; AID 485272, 2010;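 active = percent inhibition above a cutoff equal to the mean of all tested compounds plus 3 SD, cut at about 15% in these data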;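 note: 0% = PAD4 with RCA probe and DMSO and 100% = probe without PAD4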
Target sequence (Q9UM07 whole entry, looked up): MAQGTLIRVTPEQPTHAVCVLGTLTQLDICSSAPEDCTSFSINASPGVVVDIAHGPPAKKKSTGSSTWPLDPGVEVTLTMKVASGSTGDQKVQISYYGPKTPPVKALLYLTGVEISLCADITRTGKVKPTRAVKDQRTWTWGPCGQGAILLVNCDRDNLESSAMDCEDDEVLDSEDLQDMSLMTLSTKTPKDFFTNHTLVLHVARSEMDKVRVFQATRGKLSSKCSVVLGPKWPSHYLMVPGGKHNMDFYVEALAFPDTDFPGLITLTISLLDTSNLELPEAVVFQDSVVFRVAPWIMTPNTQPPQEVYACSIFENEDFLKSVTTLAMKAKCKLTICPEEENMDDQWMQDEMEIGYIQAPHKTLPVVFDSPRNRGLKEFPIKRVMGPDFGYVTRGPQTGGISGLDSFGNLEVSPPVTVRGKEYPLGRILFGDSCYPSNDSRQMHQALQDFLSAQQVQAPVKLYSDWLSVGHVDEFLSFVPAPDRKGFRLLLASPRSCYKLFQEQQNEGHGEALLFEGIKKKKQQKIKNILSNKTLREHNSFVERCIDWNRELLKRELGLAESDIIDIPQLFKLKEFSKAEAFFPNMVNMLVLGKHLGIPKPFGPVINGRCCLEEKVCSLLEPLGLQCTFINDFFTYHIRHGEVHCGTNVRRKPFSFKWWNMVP
TCR-CD3 inh = inhibitors of human TCR-CD3 interaction, primary screen, biochemical, fluorescence, TAMRA-labeled TCR probe | T-cell receptor (TCR) | inhibition, % at 9.4 µM | 360,000 tested, 0.37% active | AID 651800, 2012; in the data active = inhibition above about 19%;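 note: recombinant mutant TCR 2C K166C tagged with TAMRA read by polarization; 0% = receptor in buffer alone and 100% = receptor with positive control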
Fam108B counter = mouse Fam108B serine hydrolase inhibitors, primary screen, counter-screen for RBBP9 inhibitor project, biochemical, fluorescence polarization. 300,000 tested, 0.33% active. recombinant Fam108B, FP-Rh probe fluorescence polarization. inhibition, % at 9.51 µM. AID 1947, 2009;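 active = inhibition above the screen mean inhibition plus 3 SD, computed separately per campaign, cut at about 18% in these data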;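 note: inhibitors lower polarization as less probe binds the enzyme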
PAD4 confirm = human PAD4 inhibitors, confirmation, biochemical, fluorescence polarization; shares compounds with PAD4 FP inh; recombinant PAD4, RCA probe fluorescence polarization; inhibition, % at 6.36 µM; 1,200 tested, 28% active; AID 488796, 2010;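 active = mean inhibition across replicates above the hit cutoff set by the earlier primary screen, cut at about 15% in these data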;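 note: inhibitors block active-site labeling by the probe so polarization falls; 0% = PAD4 with probe and DMSO and 100% = probe without PAD4 enzyme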
Active calls of the source: *; . = no result given.

SMILES	SIAE primary	PME-1 primary	PRMT1 inh	PAD4 FP inh	TCR-CD3 inh	Fam108B counter	PAD4 confirm
COc1cc(-n2nnnc2SC)c(OC)cc1Cl	-4	1	6	1	-4	5	.
COC(=O)c1cc(S(=O)(=O)N2CCOCC2)c(Cl)cc1N1CCOCC1	-4	-1	3	-4	1	-2	.
C=CCN1C(=O)[C@@H](CC(=O)N2CCCC2)[C@]2(C(=O)OC)CCCCC=C12	-8	.	-3	.	.	.	.
O=S1(=O)c2ccc(N3CC[C@@H](O)C3)cc2OCCCN1C1CC1	6	.	-2	.	.	.	.
CCC(=O)N(Cc1cc(=O)[nH]c2ccccc12)c1ccccc1	6	2	-6	21*	1	3	22*
CCOc1cc(C2Nc3ccccc3C(=O)N2c2ccccc2)ccc1O (stereo not given)	1	-4	1	3	-1	-2	.
COc1ccc(OC)c(Nc2cc3ccccc3c(=O)[nH]2)c1	10	6	8	39*	-5	17	-1
COc1cc(-c2nc(C(=O)NCC3CCCO3)cc3c2[nH]c2ccccc23)cc(OC)c1OC (stereo not given)	-9	-5	1	33*	1	-6	38*
COc1ccc(S(=O)(=O)Nc2cc(SCC(=O)O)c(O)c3ccccc23)cc1	16	23	52*	35*	5	18	-7
COC(=O)[C@@H]1C[C@]2(OC(=O)c3ccccc3)C=CC(=O)C[C@@H]2N1C(=O)OCc1ccccc1	8	3	-1	19*	4	-1	22*
CSc1nc(-c2ccco2)nn1C(=O)c1ccco1	6	0	-2	-4	4	2	.
CCOc1ccc2noc3c2c1C(=O)c1ccccc1-3	17*	17	150*	135*	11	14	131*
O=C(CN1CCCCC1)Nc1ccc(C(F)(F)F)cc1Cl	2	-6	8	18*	-7	-2	-6
O=S1(=O)c2ccc(Br)cc2OC[C@H](Cc2ccccc2)N1Cc1cn(Cc2ccc(Br)cc2)nn1	-6	.	2	.	.	.	.
CN(C(=S)Nc1cccnc1)c1ccc(O)cc1	12	5	33*	31*	15	1	0
CC(=O)Oc1cc2c(s1)CCN(C(C(=O)C1CC1)c1ccccc1F)C2 (stereo not given)	3	.	11	.	.	.	.
CCOC(=O)C1=C(C)N=c2s/c(=C/c3ccc(OCC(=O)O)cc3)c(=O)n2C1c1cc(OC)c(OC)c(OC)c1 (stereo not given)	1	-10	18	25*	-1	-2	4
COc1ccccc1N(CC(=O)N(CC(C)C)CC(C)C)S(=O)(=O)c1cccs1	10	3	-3	3	5	-8	.
CC1(c2ccc([N+](=O)[O-])cc2)Nc2ccccc2S1 (stereo not given)	12	4	45*	17*	6	4	2
CCCC1OC23CCCCC2C(C#N)(C(=N)O3)C1(C#N)C#N (stereo not given)	9	5	0	17*	8	-1	6
CC(=O)NC1=NN(c2ccccc2)C(=O)C1	5	-8	1	43*	5	-5	3
CCC(=O)Oc1ccc(C(=O)Nc2cccc(C(=O)NC(C)(C)C)c2)cc1	-5	-4	4	115*	1	-2	-3
COc1cc(CNc2ccc3[nH]c(=O)[nH]c3c2)ccc1OCc1ccccc1	9	4	8	-6	7	5	.
Oc1ccc(C=Nc2cccc3ncccc23)c(O)c1	6	4	5	16*	3	1	5
O=C1c2ccccc2C(=O)c2[nH]c(=O)[nH]c21	2	8	3	17*	1	5	2
SMILES	SIAE primary	PME-1 primary	PRMT1 inh	PAD4 FP inh	TCR-CD3 inh	Fam108B counter	PAD4 confirm
CC(C)CN1C(=O)C[C@]2(C(=O)N(C)c3ccc(NC(=O)C(F)(F)F)cc32)C1c1ccccc1 (stereo not given in full)	2	.	-3	.	.	.	.
COc1ccc(-c2cc(C(=O)N=Nc3c(O)[nH]c4ccccc34)[nH]n2)cc1	5	.	-2	.	.	.	.
O=C(N/N=C\c1ccc(-c2ccccc2[N+](=O)[O-])o1)C1COc2ccccc2O1 (stereo not given)	3	13	-4	29*	13	4	-7
Cn1c(SCC(=O)c2ccccc2)nnc1C1COc2ccccc2O1 (stereo not given)	0	3	6	-4	7	-2	.
COc1ccc(Cn2ccc3ccc(-c4ccc5ccn(C(=O)C6CC6)c5c4)cc32)cc1	-26	.	-7	.	.	.	.
COc1ccc(S(=O)(=O)Nc2ccccc2C)cc1	1	-14	0	75*	2	-1	3
COc1ccc(CCN2C(=O)CC(Cc3ccc(C)cc3)C2=O)cc1OC (stereo not given)	-6	-4	3	-5	-3	-2	.
O=C(O)CCC(=O)Nc1ccc(SSc2ccc(NC(=O)CCC(=O)O)cc2)cc1	-5	-5	92*	56*	-5	-9	50*
Oc1ccc(C=NNc2nc3ccccc3s2)c(O)c1	-2	.	-4	.	6	.	.
C/C(C=Nn1c(-c2ccc(F)cc2)n[nH]c1=S)=C/c1ccco1	1	.	18	.	.	.	.
C[C@@H]1[C@@H](c2ccccc2)c2cc3ccccc3nc2C(=O)C[C@@H]1C(=O)N1CCCC1	-4	.	0	.	.	.	.
Nc1ccc(N2CCOCC2)c2nonc12	-6	25	40*	81*	-6	9	-8
CC(=O)N1CCN(c2ccc(NS(=O)(=O)c3ccc(C)cc3)cc2)CC1	-2	2	-4	24*	-1	3	2
COc1ccc(C)cc1N(C(=O)c1ccccc1F)c1nc2ccccc2s1	-5	0	4	29*	0	-5	29*
COc1ccc(Oc2c(Cl)cnn(C3c4ccccc4-c4ccccc43)c2=O)cc1	-2	.	9	.	.	.	.
COc1ccc(NC(=O)CCS(=O)(=O)c2ccc(OC)cc2)cc1	11	-2	-2	20*	8	-6	7
CC1(C)CC2CC(C)(CN2S(=O)(=O)c2ccc(C(=O)Nc3cc(S(=O)(=O)N4CCOCC4)ccc3Cl)cc2)C1 (stereo not given)	-10	-4	-2	0	5	-15	.
CC(C)(C)C(=O)NC1CCCCN(Cc2cccc(C(F)(F)F)c2)C1=O (stereo not given)	4	.	3	.	.	.	.
N#CCSc1nc2cc(C(=O)N3CCC(C(N)=O)CC3)ccc2c2nc3ccccc3n12	.	2	.	22*	.	-1	25*
Cc1ccc(C)c(-n2sc3ccc(F)cc3c2=O)c1	17	4	91*	38*	2	.	35*
O=C(N/N=C/c1cc([N+](=O)[O-])cc(Br)c1O)C12CC3CCC(CC(C3)C1)C2	2	-5	0	3	11	0	.
